Results filed as inconclusive are left out. Activity calls are given as the source filed them. How the source made its calls: active means hit-call score of the fitted dose curve at least 0.9, where 1 is the maximum; inconclusive means response in the unintended direction; inactive means score below 0.9.
System: 5-hydroxytryptamine receptor 2C (pig)
Experiment: NVS_GPCR_p5HT2C: NovaScreen (NVS) G Protein-Coupled Receptor Assay for pig Serotonin, 5-Hydroxytryptamine Receptor 2C (5HT2C) (AID 2283288)
Protocol: NVS_GPCR_p5HT2C is a biochemical, single-readout assay that uses extracted gene-proteins from Pig choroid plexus membranes in a tissue-based cell-free assay. Measurements were taken 1 hour after chemical dosing in a 48-well plate.NVS_GPCR_p5HT2C is one of one assay component(s) measured or calculated from the NVS_GPCR_p5HT2C assay. It is designed to make measurements of radioligand binding, a form of binding reporter, as detected with scintillation counting signals by Filter-based radiodetection technology.Data from the assay component NVS_GPCR_p5HT2C was analyzed into 1 assay endpoint. This assay endpoint, NVS_GPCR_p5HT2C, was analyzed in the positive analysis fitting direction relative to DMSO as the negative control and baseline of activity. Using a type of binding reporter, loss-of-signal activity can be used to understand changes in the binding as they relate to the gene HTR2C. Furthermore, this assay endpoint can be referred to as a primary readout, because the performed assay has only produced 1 assay endpoint. To generalize the intended target to other relatable targets, this assay endpoint is annotated to the gpcr intended target family, where the subfamily is rhodopsin-like receptor.
Binding assays used specific radioligands (tritiated, iodinated) with non-radioactive competitive displacement ligands in agonist or antagonist protocols (as indicated) and various reference compounds and inhibitors to titrate specific binding to receptors and transporters. Most enzyme assays (CYPs, kinases, phosphatases, proteases, HDACs) used recombinant protein and specific substrates (fluorescence mostly, some colorimetric and radioactive) and inhibitors, followed by a biochemical separation of substrate and product. All assays for the biochemical HTS were initially run in duplicate at a single concentration (10 uM for CYP450 assays and 25 uM for all others). […] Each assay was run with positive and negative controls, and concurrent controls on every plate. The follow-up (secondary) screen tested active chemical-pairs in concentration series, as well as a few additional assays not tested in the primary screen, some selected negative inactives, and several cases re-run in the concentration series for confirmatory purposes.

AC50, active:
CCOC(=O)c1ccc(C2CCC(NC[C@H](O)COc3ccc(O)c(NS(C)(=O)=O)c3)CC2)cc1 (some centres not stated) 19.5 µM
CC(C)(O)c1coc(S(=O)(=O)NC(=O)Nc2c3c(cc4c2CCC4)CCC3)c1 25 µM
CCOC(=O)COc1ccc2c(c1)CC(NCC(O)c1cccc(Cl)c1)CC2 (configuration not stated) 13.2 µM
Fc1ccccc1[C@@H](F)COC1CCC(Nc2ncnc3[nH]ncc23)CC1 (some centres not stated) 7.93 µM
Cc1[nH]cnc1C[C@H]1CCc2c(C)c3ccccc3n2C1=O 0.116 µM
COc1cccc(-c2ccc(/C=C\CN3CCCCCC3)cc2Cl)c1 11.8 µM
CCCCCCc1ccc(O)cc1O 16.7 µM
Oc1ccc2c(c1)-c1ccccc1C2 4.27 µM

outcome, inactive:
O=P(OC(CCl)CCl)(OC(CCl)CCl)OC(CCl)CCl
COC(=O)c1c(Cl)c(Cl)c(C(=O)OC)c(Cl)c1Cl
O=C(O)CC(O)C(=O)O (configuration not stated)
Cn1c(=O)c2c(ncn2C)n(C)c1=O

Source: PubChem BioAssay (EPA / NIEHS)
